According to PubChem BioAssay AID1159580 (chemical genetic matrix, 2015):
Hit rate of the full screen: of about 5,500 compounds, about 2,000 (36%) were called active. Another 18% or so got no clear call; they are omitted. Cut-off read from the data, not from the text of the source: active = normalized growth mostly below about 0.91 (no sharp cut-off); inconclusive = no clear call, values can overlap the other calls; inactive = mostly above about 0.92. The list shows a part of the results.

Experiment: chemical genetic growth profiling, strain panel (AID 1159580);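 note: tested at 20 µM; growth read once vehicle control cultures reached saturation at 30 °C; 1 = growth at the plate median or of vehicle wells; lower values mean less growth of the strain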
Conditions: growth OD

Measured: normalized growth

NCCCN
inactive: S. cerevisiae deletion strains, locus YJR066W, strain TOR1, hits give low values 0.933 | S. cerevisiae deletion strains, locus YKL009W, strain mrt4, hits give low values 1.02 | S. cerevisiae deletion strains, locus YKL068W, hits give low values 0.985 | S. cerevisiae deletion strains, locus YKL085W, strain MDH1 (second series), hits give low values 0.984 | S. cerevisiae deletion strains, locus YKL085W, strain MDH1, hits give low values 0.984 | S. cerevisiae deletion strains, locus YKL160W, strain elf1, hits give low values 1.02 | S. cerevisiae deletion strains, locus YKL190W, strain CNB1, hits give low values 0.999 | S. cerevisiae deletion strains, locus YKR001C, strain vps1, hits give low values 1.01 | S. cerevisiae deletion strains, locus YKR026C, strain gcn3, hits give low values 0.986 | S. cerevisiae deletion strains, locus YKR091W, strain srl3, hits give low values 0.998 | S. cerevisiae deletion strains, locus YLL001W, strain dnm1, hits give low values 1 | S. cerevisiae deletion strains, locus YLL026W, hits give low values 0.988 | S. cerevisiae deletion strains, locus YLL041C, strain sdh2, hits give low values 0.987 | S. cerevisiae deletion strains, locus YLR027C, strain aat2, hits give low values 1 | S. cerevisiae deletion strains, locus YLR039C, strain RIC1, hits give low values 1.09 | S. cerevisiae deletion strains, locus YLR058C, strain SHM2, hits give low values 1 | S. cerevisiae deletion strains, locus YLR102C, strain apc9, hits give low values 0.988 | S. cerevisiae deletion strains, locus YLR113W, strain HOG1, hits give low values 1.05 | S. cerevisiae deletion strains, locus YLR221C, strain rsa3, hits give low values 0.959 | S. cerevisiae deletion strains, locus YLR258W, strain gsy2, hits give low values 0.992 | S. cerevisiae deletion strains, locus YLR262C, strain YPT6 (second series), hits give low values 1.02 | S. cerevisiae deletion strains, locus YLR262C, strain YPT6, hits give low values 1.14 | S. cerevisiae deletion strains, locus YLR268W, strain sec22, hits give low values 0.979 | S. cerevisiae deletion strains, locus YLR320W, strain mms22, hits give low values 0.983 | S. cerevisiae deletion strains, locus YLR330W, strain CHS5, hits give low values 0.993 | S. cerevisiae deletion strains, locus YLR342W, strain FKS1 (second series), hits give low values 1.02 | S. cerevisiae deletion strains, locus YLR342W, strain FKS1, hits give low values 0.994 | S. cerevisiae deletion strains, locus YLR357W, strain rsc2, hits give low values 0.978 | S. cerevisiae deletion strains, locus YLR370C, strain arc18, hits give low values 0.967 | S. cerevisiae deletion strains, locus YLR371W, strain rom2, hits give low values 0.961 | S. cerevisiae deletion strains, locus YLR384C, strain iki3, hits give low values 0.993 | S. cerevisiae deletion strains, locus YLR418C, strain cdc73, hits give low values 1.03 | S. cerevisiae deletion strains, locus YML016C, strain PPZ1, hits give low values 0.994 | S. cerevisiae deletion strains, locus YML032C, strain rad52, hits give low values 1.02 | S. cerevisiae deletion strains, locus YML120C, strain ndi1, hits give low values 0.992 | S. cerevisiae deletion strains, locus YML124C, strain tub3, hits give low values 0.99 | S. cerevisiae deletion strains, locus YMR058W, strain fet3, hits give low values 0.994 | S. cerevisiae deletion strains, locus YMR078C, strain ctf18, hits give low values 0.972 | S. cerevisiae deletion strains, locus YMR125W, strain sto1, hits give low values 0.97 | S. cerevisiae deletion strains, locus YMR129W, hits give low values 0.991 | S. cerevisiae deletion strains, locus YMR205C, strain PFK2, hits give low values 1.02 | S. cerevisiae deletion strains, locus YMR223W, strain ubp8, hits give low values 1.01 | S. cerevisiae deletion strains, locus YMR231W, strain pep5, hits give low values 0.946 | S. cerevisiae deletion strains, locus YMR307W, strain GAS1, hits give low values 1.1 | S. cerevisiae deletion strains, locus YNL067W, strain RPL9B, hits give low values 1.01 | S. cerevisiae deletion strains, locus YNL071W, strain lat1, hits give low values 0.985 | S. cerevisiae deletion strains, locus YNL183C, strain NPR1, hits give low values 0.969 | S. cerevisiae deletion strains, locus YNL209W, strain ssb2, hits give low values 0.993 | S. cerevisiae deletion strains, locus YNL233W, strain BNI4, hits give low values 1.01 | S. cerevisiae deletion strains, locus YNL248C, strain rpa49, hits give low values 0.993 | S. cerevisiae deletion strains, locus YNL250W, strain rad50, hits give low values 0.979 | S. cerevisiae deletion strains, locus YNL271C, strain bni1, hits give low values 0.99 | S. cerevisiae deletion strains, locus YNL298W, strain CLA4, hits give low values 1.01 | S. cerevisiae deletion strains, locus YNL307C, strain MCK1, hits give low values 0.985 | S. cerevisiae deletion strains, locus YNL322C, strain KRE1 (second series), hits give low values 0.962 | S. cerevisiae deletion strains, locus YNL322C, strain KRE1, hits give low values 0.996 | S. cerevisiae deletion strains, locus YNR049C, strain mso1, hits give low values 0.988 | S. cerevisiae deletion strains, locus YNR052C, strain pop2, hits give low values 0.992 | S. cerevisiae deletion strains, locus YOL006C, strain TOP1, hits give low values 1.08 | S. cerevisiae deletion strains, locus YOL012C, strain htz1 0.761 | S. cerevisiae deletion strains, locus YOL147C, strain pex11, hits give low values 0.997 | S. cerevisiae deletion strains, locus YOR001W, strain rrp6, hits give low values 0.951 | S. cerevisiae deletion strains, locus YOR061W, strain CKA2, hits give low values 0.997 | S. cerevisiae deletion strains, locus YOR069W, strain VPS5, hits give low values 0.993 | S. cerevisiae deletion strains, locus YOR070C, strain gyp1, hits give low values 0.999 | S. cerevisiae deletion strains, locus YOR080W, strain dia2, hits give low values 0.97 | S. cerevisiae deletion strains, locus YOR083W, strain WHI5, hits give low values 1.02 | S. cerevisiae deletion strains, locus YOR106W, strain vam3, hits give low values 0.995 | S. cerevisiae deletion strains, locus YOR136W, strain idh2, hits give low values 0.974 | S. cerevisiae deletion strains, locus YOR144C, strain elg1, hits give low values 0.993 | S. cerevisiae deletion strains, locus YOR184W, strain ser1, hits give low values 1.01 | S. cerevisiae deletion strains, locus YOR231W, strain MKK1, hits give low values 0.987 | S. cerevisiae deletion strains, locus YOR265W, strain rbl2, hits give low values 0.99 | S. cerevisiae deletion strains, locus YOR270C, strain vph1, hits give low values 0.974 | S. cerevisiae deletion strains, locus YOR290C, strain snf2, hits give low values 0.991 | S. cerevisiae deletion strains, locus YOR316C, strain cot1, hits give low values 0.987 | S. cerevisiae deletion strains, locus YPL051W, strain arl3, hits give low values 0.984 | S. cerevisiae deletion strains, locus YPL078C, strain atp4, hits give low values 1 | S. cerevisiae deletion strains, locus YPL106C, strain sse1, hits give low values 0.996 | S. cerevisiae deletion strains, locus YPL240C, strain hsp82, hits give low values 0.986 | S. cerevisiae deletion strains, locus YPL241C, strain CIN2, hits give low values 1 | S. cerevisiae deletion strains, locus YPL256C, strain CLN2, hits give low values 0.988 | S. cerevisiae deletion strains, locus YPR119W, strain clb2, hits give low values 0.986 | S. cerevisiae deletion strains, locus YPR141C, strain kar3, hits give low values 0.985 | S. cerevisiae deletion strains, locus YPR163C, strain tif3, hits give low values 0.986 | S. cerevisiae deletion strains, locus YPR167C, strain met16, hits give low values 0.999 | S. cerevisiae deletion strains, strain wtn01, hits give low values 0.96 | S. cerevisiae strains, strain wild type, hits give low values 1
